Reference: PubChem BioAssay (NCI)
Compounds without any hit were thinned out: in the full panel of roughly 83,000, 20% have a hit.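 Interpretation: 100, growth as untreated; towards 0, rising growth inhibition; 0, no net growth; 0 to -100, cell death. Compounds scoring below 10 were considered active.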 Calls of active or inactive are those of the source.

Key:
Assay in all cases: NCI-60 one-dose screen, 48 h (100 = growth as untreated, 0 = no growth, -100 = all killed)
Conditions in all cases: 10 µM unless noted
HCT-15 colon = tested on: HCT-15 colon
HT29 colon = tested on: HT29 colon
SNB-75 CNS = tested on: SNB-75 CNS
SNB-19 CNS = tested on: SNB-19 CNS
PC-3 prostate = tested on: PC-3 prostate
SK-MEL-5 melanoma = tested on: SK-MEL-5 melanoma
UACC-62 melanoma = tested on: UACC-62 melanoma
LOX IMVI melanoma = tested on: LOX IMVI melanoma
SK-MEL-28 melanoma = tested on: SK-MEL-28 melanoma
U251 CNS = tested on: U251 CNS

Measured: growth

COC(=O)c1c[n+]([O-])ccc1OC
inactive: HCT-15 colon 103% | HT29 colon 107% | SNB-75 CNS 96.6% | SNB-19 CNS 101% | PC-3 prostate 99.5% | SK-MEL-5 melanoma 99.7% | UACC-62 melanoma 101% | LOX IMVI melanoma 104% | SK-MEL-28 melanoma 91.4%

COc1cc2ncnc(-n3ncc4cc(NC(=O)Nc5ccc(Cl)c(Cl)c5)ccc43)c2cc1OC
inactive: SNB-19 CNS 10.4%
active: HCT-15 colon -35.7% | HT29 colon -16.7% | SNB-75 CNS -57.7% | PC-3 prostate -57.1% | SK-MEL-5 melanoma -82.8% | UACC-62 melanoma -68.5% | LOX IMVI melanoma -77.7% | SK-MEL-28 melanoma -70.9%

COc1nc(OC)nc(-c2cc(-c3cc(OC)c(OC)c(OC)c3)no2)n1
inactive: HCT-15 colon 103% | HT29 colon 100% | SNB-75 CNS 97.2% | SNB-19 CNS 96.9% | PC-3 prostate 86.3% | SK-MEL-5 melanoma 88.2% | LOX IMVI melanoma 104% | SK-MEL-28 melanoma 115%

O=C(NC(=S)NNC(=S)NNc1ccccc1)c1ccccc1
active: SNB-75 CNS 4.67%
inactive: HCT-15 colon 54% | HT29 colon 81.2% | U251 CNS 48% | PC-3 prostate 32.6% | SK-MEL-5 melanoma 25.4% | UACC-62 melanoma 25.2% | LOX IMVI melanoma 48.3%

Cn1c2c(cc(S(=O)(=O)c3ccccc3)c1=O)CCc1c-2cnn1-c1ccc(Cl)cc1
active: SNB-75 CNS -54.3% | SK-MEL-5 melanoma 6.71% | LOX IMVI melanoma 6.82%
inactive: HCT-15 colon 39.5% | HT29 colon 16.8% | U251 CNS 20.7% | PC-3 prostate 28.8% | UACC-62 melanoma 35.4%

CC(=O)C(CO)C(=O)Nc1ccccc1 (centres undefined)
inactive: HCT-15 colon 98.8% | HT29 colon 101% | SNB-75 CNS 63.3% | SNB-19 CNS 101% | PC-3 prostate 102% | SK-MEL-5 melanoma 103% | UACC-62 melanoma 98.2% | LOX IMVI melanoma 83.7% | SK-MEL-28 melanoma 99.8%

COc1cc2ncnc(-n3ncc4cc(NC(=O)Nc5ccccc5)ccc43)c2cc1OC
active: SNB-75 CNS -12.4% | PC-3 prostate -18.4% | LOX IMVI melanoma 1.66% | SK-MEL-28 melanoma -15.1%
inactive: HCT-15 colon 21% | HT29 colon 29.1% | SNB-19 CNS 44.7% | UACC-62 melanoma 23.9%

COc1nc(OC)nc(-c2cc(C(=O)c3ccc(Br)cc3)n3cc(C)cc(C)c23)n1
inactive: HCT-15 colon 90.7% | HT29 colon 74.9% | SNB-19 CNS 28.9% | PC-3 prostate 72.5% | SK-MEL-5 melanoma 87.8% | UACC-62 melanoma 92.1% | SK-MEL-28 melanoma 84.7%
active: SNB-75 CNS -32.2% | LOX IMVI melanoma 3.88%

COC(=O)c1cc(=O)nc(N/N=C/c2ccccc2O)s1
inactive: HCT-15 colon 70.4% | HT29 colon 92.9% | SNB-75 CNS 110% | SNB-19 CNS 95.3% | PC-3 prostate 86.3% | SK-MEL-5 melanoma 91.6% | UACC-62 melanoma 94.8% | LOX IMVI melanoma 82.3% | SK-MEL-28 melanoma 101%

N=C(N)c1ccc(-c2ccc(-c3ccc(F)cc3)s2)cc1
active: HCT-15 colon -92.8% | HT29 colon -64.1% | SNB-75 CNS -99.2% | SNB-19 CNS -86.5% | PC-3 prostate -94% | SK-MEL-5 melanoma -99% | UACC-62 melanoma -91.8% | LOX IMVI melanoma -95.1% | SK-MEL-28 melanoma -85.9%

CCCCCSc1ccc2nc(NC(=O)OCC)sc2c1
active: SNB-75 CNS 0.686%
inactive: HCT-15 colon 25.2% | HT29 colon 13.2% | SNB-19 CNS 37.4% | PC-3 prostate 21.3% | UACC-62 melanoma 29.2% | LOX IMVI melanoma 38.4% | SK-MEL-28 melanoma 61.9%

CSc1nc(N)n2nccc2n1
inactive: HCT-15 colon 108% | HT29 colon 102% | SNB-75 CNS 78.5% | SNB-19 CNS 99.7% | PC-3 prostate 93.5% | SK-MEL-5 melanoma 98.8% | UACC-62 melanoma 98.6% | LOX IMVI melanoma 97.4% | SK-MEL-28 melanoma 98.5%

CCCCCCC(C(=O)OCC)(C(=O)OCC)C1CCCCCC1
inactive: HCT-15 colon 97.5% | HT29 colon 98.1% | SNB-75 CNS 83.7% | SNB-19 CNS 99.2% | SK-MEL-5 melanoma 100% | UACC-62 melanoma 101% | LOX IMVI melanoma 101% | SK-MEL-28 melanoma 106%

CCN(CC)CCOC(=O)c1cccnc1
inactive: HCT-15 colon 98.7% | HT29 colon 107% | SNB-75 CNS 79.6% | U251 CNS 97.7% | PC-3 prostate 99.7% | SK-MEL-5 melanoma 98% | UACC-62 melanoma 103% | LOX IMVI melanoma 90.9% | SK-MEL-28 melanoma 98.4%

CCOC(=O)c1csc(-c2ccc(COC(=O)c3ccccc3)o2)n1
inactive: HCT-15 colon 96% | HT29 colon 104% | SNB-75 CNS 92% | SNB-19 CNS 97.5% | PC-3 prostate 96.6% | SK-MEL-5 melanoma 98.2% | UACC-62 melanoma 102% | LOX IMVI melanoma 110% | SK-MEL-28 melanoma 101%
